The values below come from PubChem BioAssay (NCI).

The structures appear in SMILES notation. Compounds without any hit were thinned out: in the full panel of roughly 83,000, 20% have a hit.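 96-well plates, one dose, 48 hours. Percent growth reported; active if below 10.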 Values without a mark were called inactive. Calls of active or inactive are those of the source.

Test systems include EKVX NSCLC; SN12C renal; UO-31 renal; TK-10 renal; ACHN renal; CAKI-1 renal; CCRF-CEM leukemia; MOLT-4 leukemia; SR leukemia; RPMI-8226 leukemia; OVCAR-5 ovarian; OVCAR-4 ovarian; SK-OV-3 ovarian; IGROV1 ovarian; OVCAR-3 ovarian; HS 578T breast; NCI/ADR-RES ovarian; T-47D breast; OVCAR-8 ovarian; A498 renal.
Experiment in all cases: NCI-60 one-dose screen, 48 h (100 = growth as untreated, 0 = no growth, -100 = all killed)
What all share (settings): 10 µM unless noted

`NS(=O)(=O)c1cccc(Nc2nc(SCC(=O)c3ccc([N+](=O)[O-])cc3)nc3ccccc23)c1`: the growth in the experiment with EKVX NSCLC is 70.9%; in the experiment on SN12C renal it was 56.9%; in the experiment with UO-31 renal it was 40.5%; with TK-10 renal it was 95.6%; with ACHN renal, 45.8%; in the experiment with CAKI-1 renal it was 27.6%. In addition, the growth in the experiment on CCRF-CEM leukemia is 12%; with MOLT-4 leukemia it was -6.08% (active); with SR leukemia, 17.5%; in the experiment with RPMI-8226 leukemia, -9.57% (active); in the experiment on OVCAR-5 ovarian, 108%; with OVCAR-4 ovarian, 43%. Moreover, the growth was 73.5% in the experiment with SK-OV-3 ovarian; 16.6% with IGROV1 ovarian; 36.5% in the experiment on OVCAR-3 ovarian; 65.6% in the experiment on HS 578T breast; 72.7% with NCI/ADR-RES ovarian; 10.8% in the experiment with T-47D breast.

Regarding `COC(=O)C(Cc1ccccc1)NS(=O)(=O)/N=C1\NC(=O)NC1=C(Cl)Cl` (stereo unspecified), the growth in the experiment with EKVX NSCLC was 104%; in the experiment on SN12C renal, 96.8%; in the experiment on UO-31 renal, 81.3%; with TK-10 renal, 118%; with ACHN renal, 98.1%; in the experiment with CAKI-1 renal, 100%. The growth in the experiment on CCRF-CEM leukemia was 37.8%; in the experiment on MOLT-4 leukemia, 79.3%; in the experiment with SR leukemia, 82.9%; in the experiment with RPMI-8226 leukemia, 4.3% (active); with OVCAR-8 ovarian it was 102%; in the experiment on OVCAR-5 ovarian, 115%. The growth was 112% in the experiment with OVCAR-4 ovarian; 108% in the experiment on SK-OV-3 ovarian; 101% with IGROV1 ovarian; 100% with HS 578T breast; 106% in the experiment with NCI/ADR-RES ovarian; 68.4% in the experiment with T-47D breast.

Consider `O=C(N/N=C/c1cccs1)c1[nH]c2ccc(Br)cc2c1-c1ccccc1`, for which the growth in the experiment on EKVX NSCLC is 42.2%; with SN12C renal it was 45.7%; with UO-31 renal it was 49.4%; in the experiment with TK-10 renal it was 121%; in the experiment with ACHN renal, 28.5%; in the experiment on CAKI-1 renal, 25.7%. The growth in the experiment with CCRF-CEM leukemia was 8.56% (active); with MOLT-4 leukemia, 11.5%; in the experiment with SR leukemia, 6.19% (active); with RPMI-8226 leukemia it was 3.64% (active); with OVCAR-5 ovarian, 46.1%; in the experiment on OVCAR-4 ovarian, 72.2%. Further, the growth is 36% with SK-OV-3 ovarian; 18% with IGROV1 ovarian; 21.5% with OVCAR-3 ovarian; 27.2% in the experiment on HS 578T breast; 17.8% in the experiment on NCI/ADR-RES ovarian; 68.4% in the experiment on T-47D breast.

On to `COc1cc(/C=C/C(=O)c2ccc(C(F)(F)F)cc2)ccc1Oc1nc(NCCO)nc(N2CCOCC2)n1`, for which the growth with EKVX NSCLC was 93.7%; with SN12C renal, 86.9%; in the experiment with UO-31 renal, 70.5%; in the experiment with TK-10 renal it was 111%; in the experiment with ACHN renal it was 86.2%; with CAKI-1 renal it was 82.7%. In addition, the growth with CCRF-CEM leukemia was 4.08% (active); in the experiment with MOLT-4 leukemia it was 3.51% (active); in the experiment with SR leukemia, -8.21% (active); in the experiment with RPMI-8226 leukemia, -16.1% (active); in the experiment on OVCAR-8 ovarian it was 95.9%; in the experiment with OVCAR-5 ovarian, 101%. Also, the growth in the experiment on OVCAR-4 ovarian was 96%; in the experiment on IGROV1 ovarian, 92.5%; in the experiment with OVCAR-3 ovarian it was 109%; with HS 578T breast, 82%; with NCI/ADR-RES ovarian it was 96.7%; in the experiment with T-47D breast, 83.5%.

Consider `COC(=O)C1CCCN(S(=O)(=O)/N=C2\NC(=O)NC2=C(Cl)Cl)C1` (stereo unspecified), for which the growth was 104% in the experiment on EKVX NSCLC; 102% with SN12C renal; 92.2% in the experiment on UO-31 renal; 74.6% in the experiment with TK-10 renal; 109% in the experiment with ACHN renal; 102% in the experiment on CAKI-1 renal. Besides, the growth with CCRF-CEM leukemia is 58%; with MOLT-4 leukemia, 96.3%; in the experiment on SR leukemia, 28.6%; with RPMI-8226 leukemia, 0.297% (active); with OVCAR-8 ovarian it was 105%; with OVCAR-5 ovarian it was 130%. Further, the growth in the experiment on OVCAR-4 ovarian is 119%; in the experiment on SK-OV-3 ovarian it was 106%; with IGROV1 ovarian, 107%; with HS 578T breast it was 110%; in the experiment on T-47D breast, 68.2%.

Take `COc1cc(N=Cc2sc(Nc3nccs3)nc2O)cc(OC)c1OC`: the growth was 82.2% in the experiment with EKVX NSCLC; 94.7% in the experiment on SN12C renal; 59% with UO-31 renal; 224% with TK-10 renal; 86% with ACHN renal; 69% in the experiment on CAKI-1 renal. The growth in the experiment with CCRF-CEM leukemia was 72%; in the experiment on MOLT-4 leukemia it was 78.2%; in the experiment on SR leukemia, 63.9%; with RPMI-8226 leukemia it was 81.6%; with OVCAR-5 ovarian, 103%; with OVCAR-4 ovarian, 82.9%. The growth was 66% in the experiment with IGROV1 ovarian; 82.8% in the experiment with OVCAR-3 ovarian; 80.5% with HS 578T breast; 78.4% with NCI/ADR-RES ovarian; 89.3% in the experiment with T-47D breast.

As for `Clc1ccc(-c2cn3cc(Cc4ccc(Cl)c(Cl)c4)sc3n2)cc1`, the growth was 69.8% in the experiment with EKVX NSCLC; 76.6% in the experiment with SN12C renal; 68.1% in the experiment with UO-31 renal; 112% in the experiment with TK-10 renal; 47% in the experiment with ACHN renal; 82.3% in the experiment on A498 renal. Also, the growth was 79.7% in the experiment on CCRF-CEM leukemia; 61% with MOLT-4 leukemia; 94.5% with SR leukemia; 90.9% in the experiment with RPMI-8226 leukemia; 75.5% in the experiment with OVCAR-8 ovarian; 83.6% in the experiment on OVCAR-5 ovarian. Moreover, the growth is 56.1% in the experiment with OVCAR-4 ovarian; 106% with SK-OV-3 ovarian; 62.5% with IGROV1 ovarian; 97.5% in the experiment on OVCAR-3 ovarian; 94.1% in the experiment with HS 578T breast; 88.9% in the experiment on NCI/ADR-RES ovarian. Further, the growth in the experiment with T-47D breast was 50.4%.

Turning to `COc1ccc(/C=C2\SC(=Nc3cc(C)[nH]n3)NC2=O)cc1`, the growth in the experiment with EKVX NSCLC was 91.5%; in the experiment on SN12C renal, 96%; in the experiment on UO-31 renal, 75.3%; in the experiment on TK-10 renal, 102%; in the experiment with ACHN renal it was 88.1%; in the experiment with CAKI-1 renal, 83.4%. Moreover, the growth in the experiment on CCRF-CEM leukemia is 86.7%; with MOLT-4 leukemia, 94%; in the experiment on SR leukemia, 82%; with RPMI-8226 leukemia it was 88.2%; in the experiment on OVCAR-8 ovarian it was 103%; with OVCAR-5 ovarian it was 90.3%. Moreover, the growth is 97.4% in the experiment with OVCAR-4 ovarian; 85.7% in the experiment with SK-OV-3 ovarian; 97.3% in the experiment on IGROV1 ovarian; 104% in the experiment on OVCAR-3 ovarian; 91.4% in the experiment with HS 578T breast; 85.2% in the experiment on T-47D breast.

Consider `O=C1NC(=C(Cl)Cl)/C(=N/S(=O)(=O)N2CCCCC2CC2(C(F)(F)F)N=N2)N1` (stereo unspecified), for which the growth in the experiment on EKVX NSCLC is 59.2%; with SN12C renal it was 95.8%; in the experiment with UO-31 renal, 18.2%; in the experiment on TK-10 renal, 63.4%; with ACHN renal, -48.9% (active); in the experiment on CAKI-1 renal, -65.4% (active). The growth with CCRF-CEM leukemia was 4.21% (active); with MOLT-4 leukemia it was -9.34% (active); in the experiment on SR leukemia it was -33.4% (active); in the experiment on RPMI-8226 leukemia, -6.5% (active); with OVCAR-8 ovarian it was 17.6%; in the experiment on OVCAR-5 ovarian, 91.1%. The growth in the experiment on OVCAR-4 ovarian was -10.2% (active); in the experiment on IGROV1 ovarian, -0.053% (active); in the experiment with OVCAR-3 ovarian, -15.1% (active); in the experiment on HS 578T breast, 52.2%; in the experiment with NCI/ADR-RES ovarian, 63.4%; in the experiment with T-47D breast, 65.7%.
